Assay results: article PMC7862700, “An all-to-all approach to the identification of sequence-specific readers for epigenetic DNA modifications on cytosine”

Experiments:
Experiment in all cases: DAPPL (digital affinity profiling via proximity ligation, sequencing); 10 mM Tris-HCl pH 7.5, 50 mM NaCl, 1 mM DTT, 4% glycerol, room temperature, 30 min; GST-TFs on glutathione beads, 16-mer random dsDNA library, 0.1% formaldehyde crosslink after washing; high values mean tight binding
FEV = target: T1, FEV (Homo sapiens, UniProt Q99581 1-238); settings: protein: recombinant; tags: N-terminal GST; dsDNA, one strand shown
T1 sequence: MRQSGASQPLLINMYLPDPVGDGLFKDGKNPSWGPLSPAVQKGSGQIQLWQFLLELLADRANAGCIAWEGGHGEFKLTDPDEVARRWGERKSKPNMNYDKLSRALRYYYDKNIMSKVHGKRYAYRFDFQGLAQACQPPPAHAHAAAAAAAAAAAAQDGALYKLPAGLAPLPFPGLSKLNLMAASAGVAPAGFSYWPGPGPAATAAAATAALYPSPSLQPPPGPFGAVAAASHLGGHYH
How it was run: (§1)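 GST fusions of human transcription factors were expressed in yeast and captured with glutathione beads. Once given DNA barcodes and pooled alongside a tag-only sample, they were incubated for 30 min at room temperature with 200 nmole of a random double-stranded 16-mer DNA library in Tris/NaCl/DTT/glycerol buffer, then washed, crosslinked (0.1% formaldehyde), proximity-ligated, PCR-amplified and sequenced on an Illumina NextSeq500. The binding signal of each hexamer is its read frequency for a factor divided by its frequency for the tag-only sample.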

ETV5 = ETV5 (Homo sapiens, UniProt P41161 1-510); settings: protein: recombinant; tags: N-terminal GST; dsDNA, one strand shown
How it was run: as §1

HSF1 = HSF1 (Homo sapiens, UniProt Q00613 1-529); settings: protein: recombinant; tags: N-terminal GST; chain copies: 3; dsDNA, one strand shown
How it was run: as §1

SPIC = target: T2, SPIC (Homo sapiens, UniProt Q8N5J4 1-248); settings: protein: recombinant; tags: N-terminal GST; dsDNA, one strand shown
T2 sequence: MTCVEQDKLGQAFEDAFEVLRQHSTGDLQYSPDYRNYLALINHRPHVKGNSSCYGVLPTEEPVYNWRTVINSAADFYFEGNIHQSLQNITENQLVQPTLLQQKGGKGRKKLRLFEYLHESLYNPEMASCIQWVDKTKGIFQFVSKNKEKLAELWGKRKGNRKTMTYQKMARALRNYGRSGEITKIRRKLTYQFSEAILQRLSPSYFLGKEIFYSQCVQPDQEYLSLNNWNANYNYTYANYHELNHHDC
How it was run: as §1

ELF4 = ELF4 (Homo sapiens, UniProt Q99607 1-663); settings: protein: recombinant; tags: N-terminal GST; dsDNA, one strand shown
How it was run: as §1

ELK4 = target: T3, ELK4 (Homo sapiens, UniProt P28324-2 1-405); settings: protein: recombinant; tags: N-terminal GST; dsDNA, one strand shown
T3 sequence: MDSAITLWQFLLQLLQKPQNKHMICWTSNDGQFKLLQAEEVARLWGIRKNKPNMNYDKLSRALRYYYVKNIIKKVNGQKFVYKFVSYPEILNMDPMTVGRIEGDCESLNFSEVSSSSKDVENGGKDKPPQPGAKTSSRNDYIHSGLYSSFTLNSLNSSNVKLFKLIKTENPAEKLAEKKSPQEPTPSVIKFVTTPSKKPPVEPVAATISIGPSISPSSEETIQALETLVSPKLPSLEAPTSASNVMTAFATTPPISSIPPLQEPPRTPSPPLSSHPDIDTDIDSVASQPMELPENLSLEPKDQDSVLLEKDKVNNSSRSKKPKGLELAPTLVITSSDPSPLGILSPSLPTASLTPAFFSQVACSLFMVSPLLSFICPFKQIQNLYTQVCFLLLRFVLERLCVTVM
How it was run: as §1

ETV2 = target: T4, ETV2 (Homo sapiens, UniProt O00321 1-342); settings: protein: recombinant; tags: N-terminal GST; dsDNA, one strand shown
T4 sequence: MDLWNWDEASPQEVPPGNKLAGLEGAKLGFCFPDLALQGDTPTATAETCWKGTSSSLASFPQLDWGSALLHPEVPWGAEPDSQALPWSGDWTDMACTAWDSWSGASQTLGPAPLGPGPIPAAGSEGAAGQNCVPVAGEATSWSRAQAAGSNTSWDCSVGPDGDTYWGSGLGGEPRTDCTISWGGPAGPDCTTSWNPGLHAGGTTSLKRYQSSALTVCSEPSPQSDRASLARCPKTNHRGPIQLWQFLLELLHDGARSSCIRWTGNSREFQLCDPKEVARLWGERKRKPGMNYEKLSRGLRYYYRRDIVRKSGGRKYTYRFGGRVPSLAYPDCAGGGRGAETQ
How it was run: as §1

ELF3 = target: T5, ELF3 (Homo sapiens, UniProt P78545 1-371); settings: protein: recombinant; tags: N-terminal GST; dsDNA, one strand shown
T5 sequence: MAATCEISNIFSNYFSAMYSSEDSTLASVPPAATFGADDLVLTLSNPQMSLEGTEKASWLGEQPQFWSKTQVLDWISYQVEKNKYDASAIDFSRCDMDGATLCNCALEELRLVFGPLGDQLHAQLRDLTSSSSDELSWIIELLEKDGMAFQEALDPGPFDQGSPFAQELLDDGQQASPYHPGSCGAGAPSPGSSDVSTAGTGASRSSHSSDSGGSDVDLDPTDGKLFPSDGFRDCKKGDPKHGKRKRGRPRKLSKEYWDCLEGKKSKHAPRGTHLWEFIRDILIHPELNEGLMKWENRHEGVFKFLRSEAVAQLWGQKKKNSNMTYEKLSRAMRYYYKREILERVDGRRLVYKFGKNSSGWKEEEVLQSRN
How it was run: as §1

CRX = CRX (Homo sapiens, UniProt O43186 1-299); settings: protein: recombinant; tags: N-terminal GST; dsDNA, one strand shown
How it was run: as §1

ETV1 = ETV1 (Homo sapiens, UniProt P50549 1-477); settings: protein: recombinant; tags: N-terminal GST; dsDNA, one strand shown
How it was run: as §1

ERF = target: T6, ERF (Homo sapiens, UniProt P50548 1-548); settings: protein: recombinant; tags: N-terminal GST; dsDNA, one strand shown
T6 sequence: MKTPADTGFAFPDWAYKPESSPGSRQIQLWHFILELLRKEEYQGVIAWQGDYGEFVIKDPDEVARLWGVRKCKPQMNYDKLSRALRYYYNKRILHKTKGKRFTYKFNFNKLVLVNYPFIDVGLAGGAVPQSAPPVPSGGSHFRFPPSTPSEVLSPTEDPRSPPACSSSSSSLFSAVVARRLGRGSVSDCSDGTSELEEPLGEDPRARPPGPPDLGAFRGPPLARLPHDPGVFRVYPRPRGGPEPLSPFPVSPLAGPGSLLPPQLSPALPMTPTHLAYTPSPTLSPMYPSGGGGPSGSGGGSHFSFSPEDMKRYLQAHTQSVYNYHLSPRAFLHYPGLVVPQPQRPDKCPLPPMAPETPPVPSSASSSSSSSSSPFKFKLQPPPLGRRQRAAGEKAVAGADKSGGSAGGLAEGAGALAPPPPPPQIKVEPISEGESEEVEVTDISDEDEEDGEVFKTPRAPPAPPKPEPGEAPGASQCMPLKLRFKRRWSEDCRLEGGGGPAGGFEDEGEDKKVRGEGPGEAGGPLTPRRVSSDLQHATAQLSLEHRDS
How it was run: as §1

ETV3L = target: T7, ETV3L (Homo sapiens, UniProt Q6ZN32 1-361); settings: protein: recombinant; tags: N-terminal GST; dsDNA, one strand shown
T7 sequence: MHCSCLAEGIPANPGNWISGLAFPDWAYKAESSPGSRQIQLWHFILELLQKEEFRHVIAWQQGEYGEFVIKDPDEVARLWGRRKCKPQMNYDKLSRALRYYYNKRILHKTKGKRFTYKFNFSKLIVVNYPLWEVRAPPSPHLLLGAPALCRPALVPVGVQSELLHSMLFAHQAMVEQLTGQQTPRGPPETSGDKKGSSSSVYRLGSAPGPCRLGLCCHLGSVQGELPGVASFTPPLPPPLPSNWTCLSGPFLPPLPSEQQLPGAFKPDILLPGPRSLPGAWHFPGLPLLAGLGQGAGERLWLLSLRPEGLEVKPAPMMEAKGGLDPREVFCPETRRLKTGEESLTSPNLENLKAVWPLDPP
How it was run: as §1

ETS2 = target: T8, ETS2 (Homo sapiens, UniProt P15036 1-469); settings: protein: recombinant; tags: N-terminal GST; dsDNA, one strand shown
T8 sequence: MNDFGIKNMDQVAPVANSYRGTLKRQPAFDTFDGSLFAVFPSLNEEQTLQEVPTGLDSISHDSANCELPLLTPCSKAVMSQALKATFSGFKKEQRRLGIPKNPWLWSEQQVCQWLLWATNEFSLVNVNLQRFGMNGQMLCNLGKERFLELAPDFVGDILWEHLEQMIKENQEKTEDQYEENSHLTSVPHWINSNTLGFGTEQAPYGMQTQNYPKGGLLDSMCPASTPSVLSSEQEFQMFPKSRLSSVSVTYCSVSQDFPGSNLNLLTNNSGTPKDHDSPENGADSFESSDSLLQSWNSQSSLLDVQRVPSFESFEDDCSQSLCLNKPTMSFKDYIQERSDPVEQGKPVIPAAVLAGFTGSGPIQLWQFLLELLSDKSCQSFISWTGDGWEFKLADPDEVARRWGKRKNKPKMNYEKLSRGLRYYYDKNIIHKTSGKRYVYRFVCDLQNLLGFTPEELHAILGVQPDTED
How it was run: as §1

SPDEF = target: T9, SPDEF (Homo sapiens, UniProt O95238 1-335); settings: protein: recombinant; tags: N-terminal GST; dsDNA, one strand shown
T9 sequence: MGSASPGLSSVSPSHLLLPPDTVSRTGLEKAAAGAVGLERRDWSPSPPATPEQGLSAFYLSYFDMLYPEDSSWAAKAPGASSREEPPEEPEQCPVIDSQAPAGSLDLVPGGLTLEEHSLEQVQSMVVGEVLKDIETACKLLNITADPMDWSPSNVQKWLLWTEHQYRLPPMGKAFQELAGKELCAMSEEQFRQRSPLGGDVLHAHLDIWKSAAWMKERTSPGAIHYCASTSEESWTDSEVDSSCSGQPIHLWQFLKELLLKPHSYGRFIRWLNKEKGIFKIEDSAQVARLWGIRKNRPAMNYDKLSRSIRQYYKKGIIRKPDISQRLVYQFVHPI
How it was run: as §1

ETV7 = target: T10, ETV7 (Homo sapiens, UniProt Q9Y603 1-341); settings: protein: recombinant; tags: N-terminal GST; dsDNA, one strand shown
T10 sequence: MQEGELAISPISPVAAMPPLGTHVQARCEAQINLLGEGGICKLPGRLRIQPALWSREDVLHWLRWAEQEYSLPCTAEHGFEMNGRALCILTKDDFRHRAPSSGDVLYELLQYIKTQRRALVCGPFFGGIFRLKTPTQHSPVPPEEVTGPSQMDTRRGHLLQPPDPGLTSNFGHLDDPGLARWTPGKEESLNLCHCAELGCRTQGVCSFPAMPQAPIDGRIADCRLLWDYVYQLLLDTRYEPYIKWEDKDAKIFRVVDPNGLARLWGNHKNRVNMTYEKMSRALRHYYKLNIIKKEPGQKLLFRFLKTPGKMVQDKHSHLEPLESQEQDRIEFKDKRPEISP
How it was run: as §1

ELF5 = target: T11, ELF5 (Homo sapiens, UniProt Q9UKW6-2 1-255); settings: protein: recombinant; tags: N-terminal GST; dsDNA, one strand shown
T11 sequence: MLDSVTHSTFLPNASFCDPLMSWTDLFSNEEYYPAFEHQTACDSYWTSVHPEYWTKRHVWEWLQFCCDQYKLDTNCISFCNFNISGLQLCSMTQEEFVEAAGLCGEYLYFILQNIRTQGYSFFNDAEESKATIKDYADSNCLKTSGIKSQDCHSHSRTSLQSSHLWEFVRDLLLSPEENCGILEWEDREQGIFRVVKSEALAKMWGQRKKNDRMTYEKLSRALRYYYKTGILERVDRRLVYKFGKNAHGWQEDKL
How it was run: as §1

ETV3 = target: T12, ETV3 (Homo sapiens, UniProt P41162-2 1-143); settings: protein: recombinant; tags: N-terminal GST; dsDNA, one strand shown
T12 sequence: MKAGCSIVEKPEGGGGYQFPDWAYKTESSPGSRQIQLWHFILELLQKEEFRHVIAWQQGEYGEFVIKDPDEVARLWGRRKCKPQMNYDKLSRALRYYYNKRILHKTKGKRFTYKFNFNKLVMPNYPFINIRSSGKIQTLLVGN
How it was run: as §1

ETV6 = ETV6 (Homo sapiens, UniProt P41212 1-452); settings: protein: recombinant; tags: N-terminal GST; dsDNA, one strand shown
How it was run: as §1

CRX, sequence (O43186 whole entry): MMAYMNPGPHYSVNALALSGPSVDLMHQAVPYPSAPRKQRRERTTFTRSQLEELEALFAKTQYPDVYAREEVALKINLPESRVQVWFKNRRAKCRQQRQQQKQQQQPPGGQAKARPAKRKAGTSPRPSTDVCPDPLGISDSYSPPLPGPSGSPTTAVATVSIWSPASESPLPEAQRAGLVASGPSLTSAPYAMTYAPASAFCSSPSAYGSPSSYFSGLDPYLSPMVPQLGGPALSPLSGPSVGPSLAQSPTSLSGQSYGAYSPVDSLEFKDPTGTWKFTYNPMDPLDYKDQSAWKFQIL
HSF1, sequence (Q00613 whole entry): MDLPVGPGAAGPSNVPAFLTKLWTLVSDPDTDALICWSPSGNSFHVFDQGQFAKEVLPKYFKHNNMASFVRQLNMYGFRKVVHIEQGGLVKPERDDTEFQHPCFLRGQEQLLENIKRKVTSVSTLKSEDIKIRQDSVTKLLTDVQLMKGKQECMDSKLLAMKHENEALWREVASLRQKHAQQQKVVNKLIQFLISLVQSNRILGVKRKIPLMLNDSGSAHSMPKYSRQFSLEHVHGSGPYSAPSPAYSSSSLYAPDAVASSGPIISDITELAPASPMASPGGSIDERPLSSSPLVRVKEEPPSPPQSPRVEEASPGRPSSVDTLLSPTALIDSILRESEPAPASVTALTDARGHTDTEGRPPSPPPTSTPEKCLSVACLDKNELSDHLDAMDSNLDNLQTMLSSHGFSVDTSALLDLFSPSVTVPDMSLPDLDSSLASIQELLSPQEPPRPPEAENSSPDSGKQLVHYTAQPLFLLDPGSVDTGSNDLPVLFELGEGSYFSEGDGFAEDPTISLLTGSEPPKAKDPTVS
ETV1, sequence (P50549 whole entry): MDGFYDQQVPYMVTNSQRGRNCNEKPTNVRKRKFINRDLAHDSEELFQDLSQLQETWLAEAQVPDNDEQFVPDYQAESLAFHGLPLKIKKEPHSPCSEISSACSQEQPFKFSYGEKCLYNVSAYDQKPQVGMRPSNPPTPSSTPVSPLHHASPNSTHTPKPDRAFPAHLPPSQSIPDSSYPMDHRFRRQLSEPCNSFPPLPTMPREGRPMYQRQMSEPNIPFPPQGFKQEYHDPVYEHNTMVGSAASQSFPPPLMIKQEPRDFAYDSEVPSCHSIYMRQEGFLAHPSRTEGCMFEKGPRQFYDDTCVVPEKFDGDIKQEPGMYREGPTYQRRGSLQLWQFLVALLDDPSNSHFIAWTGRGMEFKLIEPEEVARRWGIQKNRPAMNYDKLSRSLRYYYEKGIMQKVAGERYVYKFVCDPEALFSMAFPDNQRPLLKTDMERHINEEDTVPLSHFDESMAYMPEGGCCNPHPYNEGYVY
ELF4, sequence (Q99607 whole entry): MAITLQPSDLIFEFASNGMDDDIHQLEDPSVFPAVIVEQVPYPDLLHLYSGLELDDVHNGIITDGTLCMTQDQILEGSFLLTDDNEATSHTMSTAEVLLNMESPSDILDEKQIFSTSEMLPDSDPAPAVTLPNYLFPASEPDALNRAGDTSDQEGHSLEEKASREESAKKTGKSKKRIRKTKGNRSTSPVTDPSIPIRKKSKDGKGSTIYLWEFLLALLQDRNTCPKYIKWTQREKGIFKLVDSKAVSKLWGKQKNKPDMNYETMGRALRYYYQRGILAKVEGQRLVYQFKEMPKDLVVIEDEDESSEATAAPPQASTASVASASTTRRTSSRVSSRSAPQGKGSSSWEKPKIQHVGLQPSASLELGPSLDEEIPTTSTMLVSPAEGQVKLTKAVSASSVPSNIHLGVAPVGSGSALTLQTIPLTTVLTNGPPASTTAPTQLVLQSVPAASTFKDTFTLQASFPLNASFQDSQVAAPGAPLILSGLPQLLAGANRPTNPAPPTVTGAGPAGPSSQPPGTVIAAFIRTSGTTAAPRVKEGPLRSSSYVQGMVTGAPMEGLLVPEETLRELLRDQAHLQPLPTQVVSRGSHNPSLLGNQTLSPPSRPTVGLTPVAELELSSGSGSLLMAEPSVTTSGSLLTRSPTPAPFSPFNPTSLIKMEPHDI
ETV6, sequence (P41212 whole entry): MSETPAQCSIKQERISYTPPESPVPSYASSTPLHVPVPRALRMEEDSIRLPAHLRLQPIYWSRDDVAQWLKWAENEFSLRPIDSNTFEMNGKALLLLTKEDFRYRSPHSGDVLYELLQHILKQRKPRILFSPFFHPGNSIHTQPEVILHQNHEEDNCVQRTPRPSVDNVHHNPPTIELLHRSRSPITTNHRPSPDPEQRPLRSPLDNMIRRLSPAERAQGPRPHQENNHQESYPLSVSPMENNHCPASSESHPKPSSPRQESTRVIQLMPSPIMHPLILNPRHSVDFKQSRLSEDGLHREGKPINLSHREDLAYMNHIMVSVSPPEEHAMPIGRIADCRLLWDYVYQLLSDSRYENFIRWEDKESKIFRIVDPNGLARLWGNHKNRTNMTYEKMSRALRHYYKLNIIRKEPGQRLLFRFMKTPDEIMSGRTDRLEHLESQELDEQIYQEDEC
ETV5, sequence (P41161 whole entry): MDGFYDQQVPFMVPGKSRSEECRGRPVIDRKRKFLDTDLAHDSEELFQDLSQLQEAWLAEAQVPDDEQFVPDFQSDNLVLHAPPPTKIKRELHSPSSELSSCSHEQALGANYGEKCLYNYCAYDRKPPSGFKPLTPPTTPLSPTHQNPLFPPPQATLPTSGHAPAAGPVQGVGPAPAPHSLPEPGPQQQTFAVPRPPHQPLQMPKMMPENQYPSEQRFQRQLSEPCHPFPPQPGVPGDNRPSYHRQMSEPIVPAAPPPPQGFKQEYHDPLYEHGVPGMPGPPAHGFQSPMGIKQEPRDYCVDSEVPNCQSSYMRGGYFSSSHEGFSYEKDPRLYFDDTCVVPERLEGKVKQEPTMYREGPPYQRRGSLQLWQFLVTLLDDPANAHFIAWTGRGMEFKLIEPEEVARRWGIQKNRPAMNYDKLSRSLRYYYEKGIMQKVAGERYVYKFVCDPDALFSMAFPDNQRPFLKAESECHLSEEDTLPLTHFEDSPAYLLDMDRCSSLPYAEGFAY

Q: TCCGTA was tested. Which binding signal (FEV) did it give?
A: The binding signal was 1.43 fold enrichment (6-mer frequency, TF over GST control).

Q: And the binding signal (ETV5)?
A: The binding signal was 1.62 fold enrichment (6-mer frequency, TF over GST control).

Q: What about the binding signal (HSF1) of the same sequence?
A: Its binding signal is 1.1 fold enrichment (6-mer frequency, TF over GST control).

Q: And the binding signal (SPIC)?
A: Its binding signal is 1.56 fold enrichment (6-mer frequency, TF over GST control).

Q: What about the binding signal (ELF4) of the same sequence?
A: The binding signal was 1.47 fold enrichment (6-mer frequency, TF over GST control).

Q: What about the binding signal (ELK4) of the same sequence?
A: Its binding signal is 1.6 fold enrichment (6-mer frequency, TF over GST control).

Q: And the binding signal (ETV2)?
A: The binding signal was 1.63 fold enrichment (6-mer frequency, TF over GST control).

Q: And the binding signal (ELF3)?
A: Its binding signal is 1.47 fold enrichment (6-mer frequency, TF over GST control).

Q: And the binding signal (CRX)?
A: The binding signal was 1.21 fold enrichment (6-mer frequency, TF over GST control).

Q: What about the binding signal (ETV1) of the same sequence?
A: Its binding signal is 1.47 fold enrichment (6-mer frequency, TF over GST control).

Q: And the binding signal (ERF)?
A: The binding signal was 1.43 fold enrichment (6-mer frequency, TF over GST control).

Q: And the binding signal (ETV3L)?
A: Its binding signal is 1.53 fold enrichment (6-mer frequency, TF over GST control).

Q: What about the binding signal (ETS2) of the same sequence?
A: The binding signal was 1.57 fold enrichment (6-mer frequency, TF over GST control).

Q: And the binding signal (SPDEF)?
A: Its binding signal is 1.79 fold enrichment (6-mer frequency, TF over GST control).

Q: And the binding signal (ETV7)?
A: The binding signal was 1.37 fold enrichment (6-mer frequency, TF over GST control).

Q: And the binding signal (ELF5)?
A: Its binding signal is 2.03 fold enrichment (6-mer frequency, TF over GST control).

Q: And the binding signal (ETV3)?
A: Its binding signal is 1.71 fold enrichment (6-mer frequency, TF over GST control).

Q: What about the binding signal (ETV6) of the same sequence?
A: Its binding signal is 1.54 fold enrichment (6-mer frequency, TF over GST control).
